Consider 36 compounds from PubChem BioAssay (Tox21).

Experiment [1] is described as follows: qHTS assay to identify small molecule antagonists of the estrogen receptor alpha (ER-alpha) signaling pathway using the BG1 cell line in the presence of 0.1 nM 17-beta-estradiol - cell viability counter screen (AID 1259241). Note: nearly all actives have a fitted effect of over 40% in size. Note: potency is the fitted concentration of half-maximal effect. The procedure, abridged:
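Live-cell protease activity (CellTiter-Fluor fluorescence, 30 min) was read in the same wells after VM7Luc4E2 cells had been exposed to compounds with 0.1 nM 17beta-estradiol for 22 hr at 37C.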

Experiment [2] can be described thus: qHTS assay to identify small molecule antagonists of the androgen receptor (AR) signaling pathway using the MDA cell line in the presence of 0.5 nM R1881 - cell viability counter screen (AID 1259242). Note: nearly all actives have a fitted effect of over 45% in size. Note: potency is the fitted concentration of half-maximal effect. A digest of the protocol: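 Fluorescence from CellTiter-Fluor, which reports protease activity of live cells, was read 30 min after reagent addition to MDA-kb2 cells that had been incubated 16 hr with compound and 0.5 nM R1881.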
Background: In qHTS, concentration-response curves come from the screen itself.

Experiment [3] is described as follows: qHTS assay to identify small molecule HDAC inhibitors (AID 1259364). Note: nearly all actives have a fitted effect of over 45% in size. Note: potency is the fitted concentration of half-maximal effect. The procedure, abridged: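 Endogenous HDAC class I/II activity was measured in wild-type HCT-116 cells by HDAC-Glo luminescence after 2 h compound treatment.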
The nature of experiment [4]: qHTS assay to identify small molecule HDAC inhibitors - cell viability counter screen (AID 1259365). Note: series mostly up to about 92 µM; nearly all actives have a fitted effect of over 50% in size. A digest of the protocol: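 HCT-116 (wild type), 1,500 cells/well, overnight 37C/5% CO2; compound in DMSO 2hr; CellTiter-Glo 30min RT; luminescence read.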
Experiment [5] is described as follows: qHTS assay to identify small molecule agonists of the sonic hedgehog signaling (Shh) pathway - cell viability counter screen (AID 1259366). Note: nearly all actives have a fitted effect of over 50% in size. Note: potency is the fitted concentration of half-maximal effect. A digest of the protocol: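 CellTiter-Fluor fluorescence read-out, 1 hr at 37C, added after 23hr compound exposure. Cells: 3T3 Gli1-Luc, an NIH/3T3 clone with stably integrated Gli1-Luc reporter, plated 4hr before compound.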

A short description of experiment [6]: qHTS assay to identify small molecule antagonists of the sonic hedgehog signaling (Shh) pathway - cell viability counter screen (AID 1259367). Note: nearly all actives have a fitted effect of over 55% in size. Note: potency is the fitted concentration of half-maximal effect. A digest of the protocol:
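NIH/3T3-derived Gli1-Luc reporter cells, 2,000/well, plated 4 hr before compound addition, then stimulated with conditioned medium for 24 hr at 37C. Viability measured in the same wells by CellTiter-Fluor fluorescence, reagent added at 23 hr for 1 hr.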

Experiment [7] can be described thus: qHTS assay to identify small molecule agonists of the sonic hedgehog signaling (Shh) pathway (AID 1259368; calls by dose curve;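 note: NIH/3T3-derived 3T3Gli1-Luc cells carrying a stable Gli1-driven firefly luciferase reporter; series mostly up to about 92 µM; nearly all actives have a fitted effect of over 15% in size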). The procedure, abridged:
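Luminescent signal was taken as a measure of Gli1-controlled luciferase expression in stably transfected NIH/3T3-derived cells that had been treated for 24 hr with compounds delivered in DMSO.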

Experiment [8] concerns the target Estrogen receptor (Homo sapiens) (UniProt P03372). The experiment in a line: qHTS assay to identify small molecule antagonists of the estrogen receptor alpha (ER-alpha) signaling pathway using the BG1 cell line in the presence of 0.1 nM 17-beta-estradiol (AID 1259244). Note: nearly all actives have a fitted effect of over 50% in size. The procedure, abridged: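 Quantitative high-throughput screen in VM7Luc4E2 cells: compound plus 0.1 nM E2 (final), 22 h, 37C, 5% CO2; ONE-Glo added, 30 min room temperature, luminescence measured.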

Experiment [9] in a line: qHTS assay to identify small molecule phospholipidosis (PLD) inducers (AID 1259344; active = well fitted curve in the direction sought with a large enough effect; an effect the other way counts as inactive or inconclusive). The procedure, abridged:
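HepG2 cells, 900/well, treated with compound plus LipidTOX Red for 24 h at 37 C; amiodarone positive and DMSO negative controls. Fixed with paraformaldehyde/Hoechst, then high-content imaging scored LipidTOX pit count and integrated intensity per well and per cell.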

The structures appear in SMILES notation. “And” between values parts separate entries of the source, which are not always exact repeats. Equal values may be shown once. Inconclusive results are not listed. The source holds several records for some structures; these can differ, active in one and inactive in another. The source made the active and inactive calls. Unless noted, calls come from the whole dose curve; as a rule, active = well fitted curve in the direction sought with a large enough effect in the repeat runs; inconclusive = weak or mixed curves; inactive = no such curve, though single readings can be large; an effect the other way counts as inactive or inconclusive.

Chain of Estrogen receptor (Homo sapiens) (P03372 whole entry, looked up): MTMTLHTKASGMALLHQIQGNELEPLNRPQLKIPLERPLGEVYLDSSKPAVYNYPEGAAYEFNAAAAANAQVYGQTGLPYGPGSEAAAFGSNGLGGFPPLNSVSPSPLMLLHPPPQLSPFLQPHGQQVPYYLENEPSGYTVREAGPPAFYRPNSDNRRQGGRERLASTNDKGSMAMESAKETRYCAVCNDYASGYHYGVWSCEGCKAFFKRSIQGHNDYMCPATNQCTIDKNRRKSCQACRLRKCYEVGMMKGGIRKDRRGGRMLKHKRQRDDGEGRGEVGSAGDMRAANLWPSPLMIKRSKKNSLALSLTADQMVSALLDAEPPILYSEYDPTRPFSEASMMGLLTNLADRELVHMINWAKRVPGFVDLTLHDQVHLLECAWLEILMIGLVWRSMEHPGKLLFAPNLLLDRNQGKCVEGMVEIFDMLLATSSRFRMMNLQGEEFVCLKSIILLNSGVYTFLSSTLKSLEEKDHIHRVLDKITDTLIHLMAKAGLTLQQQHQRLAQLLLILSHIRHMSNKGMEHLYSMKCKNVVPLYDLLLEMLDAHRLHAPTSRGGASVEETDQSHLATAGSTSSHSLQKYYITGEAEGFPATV

Regarding `CCCCC(CC)COC(=O)/C=C\C(=O)OCC(CC)CCCC` (stereo not given), the Potency entry in experiment [1], in experiment [2], in experiment [3], in experiment [5] and in experiment [6] was “inactive” each time. Besides, the call in experiment [4] and in [7] was inactive.
Take `CCOC(=O)C1OC1c1ccccc1` (stereo not given): the Potency result in experiment [1], in experiment [2], in experiment [5] and in [6] was “inactive” each time. In [3], the Potency was 49.5 µM (active). The outcome in experiment [4] and in experiment [7] was inactive.
With `CCCCCCOC(C)=O`, the Potency result in experiment [1], in [2], in [8], in [3], in [5] and in experiment [6] was “inactive” in each case. Also, the outcome in experiment [4] and in experiment [7] was inactive.
`CCCCNC(N)=O`: the Potency entry in experiment [1], in [2], in experiment [3], in experiment [5] and in experiment [6] was “inactive” each time. Besides, the compound was called inactive in experiment [7].
Consider `CC#C[C@]1(O)CC[C@H]2[C@@H]3CCC4=CC(=O)CCC4=C3[C@@H](c3ccc(N(C)C)cc3)C[C@@]21C`, for which the Potency result in experiment [1], in [2], in experiment [3], in experiment [5] and in [6] was “inactive” each time. Also, the result in experiment [9], in [4] and in experiment [7] was inactive.
Take `O=C1CCCCC1`: the Potency entry in experiment [1], in experiment [2], in experiment [8], in experiment [3], in [5] and in experiment [6] was “inactive” throughout. Further, the result in [7] was inactive.
As for `C[C@@H]1O[C@@H](OC[C@H]2O[C@@H](Oc3c(-c4ccc(O)c(O)c4)oc4cc(O)cc(O)c4c3=O)[C@H](O)[C@@H](O)[C@@H]2O)[C@H](O)[C@H](O)[C@H]1O`, the Potency entry in experiment [1], in experiment [2], in [3], in experiment [5] and in [6] was “inactive” each time. For the same compound, the outcome in experiment [9] and in [7] was inactive.
In the case of `O=C(Cl)c1c(Cl)c(Cl)c(C(=O)Cl)c(Cl)c1Cl`, the Potency result in [1], in experiment [2], in [8], in experiment [3], in experiment [5] and in experiment [6] was “inactive” throughout. For the same compound, the outcome in [7] was inactive.
In the case of `OC[C@@H](O)[C@@H](O)[C@H](O)[C@@H](O)CO`, the Potency result in experiment [1], in experiment [2], in [8], in [3], in [5] and in [6] was “inactive” throughout. For the same compound, the outcome in experiment [4] and in [7] was inactive.
As for `CCCCCCCCCCCCOCC1CO1` (stereo not given), the Potency result in experiment [1], in experiment [2], in experiment [8], in experiment [3], in experiment [5] and in experiment [6] was “inactive” each time. Further, the outcome in experiment [7] was inactive.
Regarding `NC(=O)/N=N/C(N)=O`, the Potency entry in experiment [1], in experiment [2], in experiment [8], in [3], in [5] and in [6] was “inactive” in each case. The call in experiment [4] and in experiment [7] was inactive.
For the compound `Cc1cc(Cc2ccc(N)c(C)c2)ccc1N`, the Potency result in experiment [1], in experiment [2], in experiment [3], in [5] and in experiment [6] was “inactive” throughout. In [7], the result was inactive.
Turning to `c1ccc2ccccc2c1`, the Potency entry in experiment [1], in experiment [2], in [8], in [3], in [5] and in [6] was “inactive” in each case. Further, the compound was called inactive in experiment [9] and in experiment [7].
Consider `COC(=O)c1ccccc1O`, for which the Potency entry in experiment [1], in experiment [2], in [8], in experiment [3], in experiment [5] and in experiment [6] was “inactive” each time. For the same compound, the outcome in experiment [9], in [4] and in experiment [7] was inactive.
On to `CCCCCCC(C)(C)S`, for which the Potency entry in experiment [1], in [2], in experiment [3], in experiment [5] and in experiment [6] was “inactive” in each case. The compound was classed as inactive in experiment [4] and in experiment [7].
Consider `CN(CCOc1ccc(CC2SC(=O)NC2=O)cc1)c1ccccn1` (stereo not given), for which the Potency result in [1], in [2], in [8], in experiment [5] and in experiment [6] was “inactive” in each case. In addition, the call in [9] and in [7] was inactive. In [3], the Potency is 30.5 µM (active) and inactive.
As for `C=C1C2CCC(C2)C1(C)C` (stereo not given), the Potency entry in [1], in [2], in experiment [8], in [3], in experiment [5] and in experiment [6] was “inactive” each time. In addition, the call in experiment [4] and in experiment [7] was inactive.
With `CC(=O)Nc1ccc(C(=O)O)cc1`, the Potency entry in experiment [1], in experiment [2], in experiment [8], in experiment [3], in [5] and in [6] was “inactive” in each case. Moreover, the call in experiment [9] and in [7] was inactive.
On to `O=S(=O)(O)c1cc(S(=O)(=O)O)c2c(N=Nc3ccccc3)c(O)ccc2c1`, for which the Potency result in experiment [8] and in experiment [3] was “inactive” each time. The call in experiment [4] and in [7] was inactive.
In the case of `CS(=O)(=O)Nc1ccc([N+](=O)[O-])cc1Oc1ccccc1`, the Potency entry in [2] and in experiment [3] was “inactive” in each case. For the same compound, the result in experiment [9] and in experiment [7] was inactive.
With `Nc1c(S(=O)(=O)O)cc(Br)c2c1C(=O)c1ccccc1C2=O`, the Potency entry in experiment [2] was “inactive and 24.3 µM (active)”; in [5] it was “inactive and 30.6 µM (active)”; in experiment [6] it was “inactive and 27.3 µM (active)”. The Potency result in [8] and in [3] was “inactive” throughout. The call in [7] was inactive.
For `CC1CC(OC(=O)c2ccccc2O)CC(C)(C)C1` (stereo not given), the Potency entry in experiment [1], in experiment [2], in [3] and in experiment [5] was “inactive” each time. Further, the compound was called inactive in experiment [9], in [4] and in experiment [7]. Also, the Potency in experiment [6] was 60.5 µM (active) and inactive.
`Oc1ccc2ccccc2c1`: the Potency entry in experiment [1], in experiment [2], in experiment [3], in [5] and in [6] was “inactive” throughout. Also, the compound was called inactive in experiment [4] and in experiment [7].
Consider `O=[N+]([O-])c1cc(N(CCO)CCO)ccc1NCCO`, for which the Potency in [1] is 34.4 µM (active). Also, the Potency entry in experiment [5] and in experiment [6] was “inactive” throughout. For the same compound, in experiment [7], the compound was classed as inactive.
Turning to `Nc1cc(-c2ccncc2)c[nH]c1=O`, the Potency result in experiment [1], in experiment [2], in [8], in experiment [3], in [5] and in [6] was “inactive” each time. The outcome in experiment [9] and in experiment [7] was inactive.
For `OCC1CCCO1` (stereo not given), the Potency entry in [1], in experiment [2], in experiment [8], in experiment [3], in experiment [5] and in experiment [6] was “inactive” each time. The result in experiment [7] was inactive.
`CNC[C@H](O)[C@@H](O)[C@H](O)[C@H](O)CO`: the Potency result in experiment [1], in experiment [2], in experiment [3], in experiment [5] and in experiment [6] was “inactive” throughout. For the same compound, the result in experiment [9], in [4] and in experiment [7] was inactive.
As to `Oc1ccc2ccccc2c1N=Nc1ccccc1`, the Potency is 30.6 µM (active) in experiment [1]; 21.7 µM (active) and 15.4 µM (active) in [3]; 34.3 µM (active) in experiment [5]. The Potency result in experiment [8] and in experiment [6] was “inactive” each time. Moreover, the outcome in experiment [4] and in experiment [7] was inactive.
Consider `Cc1cc(O)c2c(c1)C(=O)c1cc(O)cc(O)c1C2=O`, for which the Potency result is “inactive and 48.6 µM (active)” in [2]; 5.32 µM (active) and 1.93 µM (active) in experiment [3]; “inactive and 54.5 µM (active)” in experiment [6]. Besides, the Potency entry in [8] and in experiment [5] was “inactive” in each case. Moreover, the outcome in [7] was inactive.
In the case of `CCOC(=O)/C=C\C(=O)OCC`, the Potency entry in experiment [1], in experiment [2], in [8], in experiment [3], in experiment [5] and in experiment [6] was “inactive” each time. In addition, the outcome in [4] and in experiment [7] was inactive.
Consider `O=C(c1cc(O)c(O)c(O)c1)c1ccc(O)c(O)c1O`, for which the Potency result in experiment [2], in experiment [8] and in [3] was “inactive” throughout. Moreover, the result in experiment [4] and in experiment [7] was inactive. The Potency in experiment [5] is 54.3 µM (active) and 54.5 µM (active); in experiment [6], 54.5 µM (active).
With `OCCOCCOCCOCCO`, the Potency entry in experiment [1], in [2], in experiment [8], in [3], in experiment [5] and in experiment [6] was “inactive” in each case. Besides, the compound was classed as inactive in experiment [4] and in experiment [7].
Turning to `C/C=C(C)/C=C/C=C(C)C`, the Potency entry in [1], in experiment [2], in experiment [3], in experiment [5] and in experiment [6] was “inactive” each time. In addition, in experiment [7], the call was inactive.
Take `O=C(Oc1ccccc1)c1ccc(O)cc1`: the Potency result in experiment [1], in experiment [2], in experiment [5] and in [6] was “inactive” each time. The Potency in [3] was 21.8 µM (active) and 21.7 µM (active). For the same compound, the compound was classed as inactive in experiment [7].
As for `NS(=O)(=O)c1cc2c(cc1Cl)NC=NS2(=O)=O`, the Potency entry in experiment [1], in experiment [2], in [8], in experiment [3], in [5] and in experiment [6] was “inactive” throughout. Further, the call in [9], in experiment [4] and in experiment [7] was inactive.
As to `CCCCCCCCC`, the Potency result in experiment [1], in experiment [2], in [8], in [3], in experiment [5] and in experiment [6] was “inactive” throughout. Besides, the compound was called inactive in [4] and in [7].
